Test results reported in PubChem BioAssay (NCI).
Compounds without any hit were thinned out: in the full panel of roughly 83,000, 20% have a hit.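 Plates (96-well) were seeded with cells, treated with compound at one concentration, and incubated for 48 hours before percent growth was determined.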 The source made the active and inactive calls.

tested on: NCI-H522 lung; assay: NCI-60 one-dose screen, 48 h (100 = growth as untreated, 0 = no growth, -100 = all killed); conditions: 10 µM unless noted
Experimental: Growth inhibition of the NCI-H522 human Non-Small Cell Lung tumor cell line is measured as a screen for anti-cancer activity. Cells are grown in 96 well plates and exposed to the test compound for 48 hours. Compounds are tested at a single concentration, which is 10^-5 M for most compounds. The reported endpoint is percent growth (GI% or GIPRCNT), where numbers from 0 - 100% represent growth inhibition, and numbers from -100% - 0 represent cell death. For example, a value of 40 represents 60% growth inhibition. A value of 0 means no net growth occurred over the course of the experiment. A value of -40 indicates 40% of cells at the beginning of the experiment died by the end of the experiment. A value of -100 means all cells are dead at the end of the experiment.
NCI-60 Human Tumor Cell Lines Screen was performed using the standard one-dose NCI protocol, which is described in more detail at https://dtp.cancer.gov/discovery_development/nci-60/default.htm.
Compounds with GIPRCNT values below 10 were considered active. Activity score was based on GIPRCNT using the following formula: […]
Score is 0 for GIPRCNT values of 100 or above, 50 for GIPRCNT values of 0, and 100 for GIPRCNT values of -100.

Row | Compound | growth
1 | COc1cc(NC(=O)C2=C(C)NC(C)=C(C(=O)Nc3cc(OC)c(Cl)cc3OC)C2c2cccc([N+](=O)[O-])c2)c(OC)cc1Cl | 46.8% (inactive)
2 | CCCCCCN(CCCCCC)CCCNc1nccc2ccccc12 | 4.1% (active)
3 | NC(=S)N/N=C/c1ncccc1O | 26% (inactive)
4 | Cc1ccc(N2C(=O)C=CC2=O)cc1 | 74.8% (inactive)
5 | CCN(CC)CCNC(Cc1ccccc1)c1ccc(OCc2ccccc2)cc1 (stereo not given) | 73.6% (inactive)
6 | C(=N\Nc1ccc2ccccc2n1)/c1ccccn1 | 20.2% (inactive)
7 | Cc1ccc2cccc(OC(=O)Nc3cccc(C(F)(F)F)c3)c2n1 | 37.2% (inactive)
8 | Oc1ccc2c(c1)CCc1ccccc1-2 | 100% (inactive)
9 | CN(C)c1ccc(C(=C2C=CC(=[N+](C)C)C=C2)c2ccc(N(C)C)cc2)cc1 | -44.9% (active)
10 | CCCCCCCCCCCC[n+]1ccc2ccccc2c1 | -39.2% (active)
11 | O=C1/C(=C/c2ccccn2)CCc2ccccc21 | 89.9% (inactive)
12 | O=C(c1ccccc1)C(Br)[N+](=O)[O-] (stereo not given) | 64.4% (inactive)
13 | O=C(Cc1nc2cc(Cl)c(Cl)cc2nc1CC(=O)c1cccnc1)c1cccnc1 | 58.8% (inactive)
14 | CCOc1ccc(C(C[N+](=O)[O-])Sc2ccccc2N)cc1 (stereo not given) | 85.3% (inactive)
15 | Cc1nnc(N/N=C/c2ccc([N+](=O)[O-])o2)[nH]c1=O | 17.1% (inactive)
16 | O=C1/C(=C\c2ccc([N+](=O)[O-])cc2)CS(=O)(=O)C/C1=C/c1ccc([N+](=O)[O-])cc1 | -79.9% (active)
17 | C1=C(c2ccccc2)c2ccccc2C1 | 96% (inactive)
18 | CCCCOS(=O)(=O)c1ccccc1 | 111% (inactive)
19 | O=C(/C=C/c1ccccc1)c1ccccc1O | 69.6% (inactive)
20 | COc1cc([C@@H]2c3cc4c(cc3[C@H](OC3OC5COC(c6ccccc6)OC5C(O)C3O)[C@H]3COC(=O)[C@H]23)OCO4)cc(OC)c1OC (stereo not given in full) | 17.5% (inactive)

Row | Compound | growth
21 | C[n+]1ccccc1C[n+]1ccccc1 | 111% (inactive)
22 | N=C(N)Sc1cccc[n+]1[O-] | 37% (inactive)
23 | O=C(/C(Cl)=N/O)c1ccc(-c2ccccc2)cc1 | 30.7% (inactive)
24 | Oc1c(C(Nc2ccccc2)c2ccccc2)ccc2cccnc12 (stereo not given) | 4.85% (active)
25 | CCc1oc2ccccc2c1C(=O)c1cc(Br)c(O)c(Br)c1 | 30.8% (inactive)
26 | CN1CCC(c2ccccc2)(c2ccccc2)C(=O)C1 | 75.4% (inactive)
27 | CCCOS(=O)(=O)c1ccccc1 | 104% (inactive)
28 | COC(=O)c1ccc(=O)c2nc3/c(=C/O)c(O)cc(=O)c3[nH]c12 | 6.78% (active)
29 | CC1(C)CCCC2=C1C(=O)N(SC(Cl)(Cl)Cl)C2=O | -73.2% (active)
30 | Cc1ccccc1NC(=O)Cc1csc2[n+]1C(=O)/C(=C/c1ccc([N+](=O)[O-])cc1)S2 | 86.3% (inactive)
31 | COc1cc(OC)c(/C=C/c2c3ccccc3cc[n+]2C)c(OC)c1 | -19.3% (active)
32 | CC[n+]1ccc(Nc2ccc(NC(=O)c3ccc(Nc4cc[n+](CC)c5ccc([N+](=O)[O-])cc45)cc3)cc2)cc1 | 65.7% (inactive)
33 | O=[N+]([O-])C=C(c1ccccc1)c1ccccc1 | 72.7% (inactive)
34 | COc1ccc(/C=C2/C(=O)ON=C2C)cc1 | 94.2% (inactive)
35 | O=[N+]([O-])c1ccc(Oc2ccccc2Cl)c([N+](=O)[O-])c1 | 73.8% (inactive)
36 | O=C(OC12CC3CC(CC(C3)C1)C2)c1ccc(NCc2cc(O)ccc2O)cc1 | -74.7% (active)
37 | N#CC(=C1SCS1)[N+](=O)[O-] | -40.3% (active)
38 | Cc1nn(CCO)c(C)c1N=[N+]([O-])c1c(C)nn(CCO)c1C | -78% (active)
39 | CN(C)c1ccc(C(C#N)(c2ccccc2)c2ccc(N(C)C)cc2)cc1 | 82.2% (inactive)
40 | Cc1cc2nc(CC(=O)c3ccncc3)c(=O)[nH]c2cc1C | 87.6% (inactive)
